In assay [1] the test system is turtle Estrogen Receptor (ERa), gene 101933533. The assay is described as follows: ATG_trERa_XSP2: Attagene TRANS-FACTORIAL Multi-Species (XSP2) HepG2 Assay for turtle Estrogen Receptor (ERa) (AID 2283812).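 Also: human HepG2 liver cells transiently expressing turtle ERa-Gal4 chimeric receptor; actives raise reporter signal above DMSO so AC50 reflects agonist activity.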 Put shortly: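 HepG2 cells transiently transfected with GAL4-UAS reporter units expressing turtle ERa-Gal4 chimera. Reporter mRNA measured after 24 h dosing by RT-PCR, fluorescent labelling and capillary electrophoresis; gain of signal fitted versus DMSO.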

Assay [2] addresses Estrogen receptor beta (Homo sapiens) (UniProt Q92731). Briefly: ATG_hERb_XSP2: Attagene TRANS-FACTORIAL Multi-Species (XSP2) HepG2 Assay for human Estrogen Receptor (ERb) (AID 2283813).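 Also: actives raise reporter mRNA above DMSO so AC50 reflects agonist induction.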 Put shortly:
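HepG2 cells transiently transfected with GAL4-UAS reporter units and chimeric human ERb-Gal4, 24 h exposure. Reporter mRNA quantified by RT-PCR with FAM labelling, HpaI digestion and capillary electrophoresis; gain of signal versus DMSO.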

A further assay addresses AR (gene 367) (UniProt P10275). The assay is described as follows: ACEA_AR_antagonist_80hr: ACEA Biosciences xCELLigence Real-Time Cell Analysis on Androgen Receptor Antagonism for Proliferation (AID 2283787).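 Also: 22Rv1 human prostate cancer cells with growth followed by electrical impedance; hits lower the impedance growth signal relative to DMSO.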 Put shortly: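 Impedance readout (RT-CES), 80 h post-dose; loss-of-signal vs DMSO baseline. 22Rv1 cells in assay medium. Compounds: 8-pt 1:4 series, max 100 uM final, up to 0.5% DMSO; n = 2.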

Assay [3] concerns the target Estrogen receptor beta (Homo sapiens) (UniProt Q92731). Briefly: ATG_hERb_XSP1: Attagene TRANS-FACTORIAL Multi-Species (XSP1) HepG2 Assay for human Estrogen Receptor (ESR2) (AID 2283788). The method, boiled down:
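Read-out: reporter mRNA induction by RT-PCR, HpaI digestion and capillary electrophoresis fluorescence, fitted in positive direction relative to DMSO baseline. Human liver HepG2 cells expressing ERβ-Gal4 fusion, dosed 24 h, medium containing 3 nM 6-alpha-fluorotestosterone.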

Assay [4] deals with GAL4 Transcription Factor (Internal Marker), GAL4 (gene 855828) (UniProt P04386). The assay is described as follows: ATG_GAL4_XSP1: Attagene TRANS-FACTORIAL Multi-Species (XSP1) HepG2 Assay for GAL4 Transcription Factor (Internal Marker) (AID 2283789). The method, boiled down: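 HepG2 cells transiently transfected with multiplexed GAL4-UAS reporter units were exposed for 24 h with 3 nM 6-alpha-fluorotestosterone present. Reporter mRNA was quantified by RT-PCR, FAM labelling, HpaI digestion and capillary electrophoresis; background-control readout, gain-of-signal versus DMSO.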

Assay [5] can be described thus: ATG_M_06_XSP1: Attagene TRANS-FACTORIAL Multi-Species (XSP1) HepG2 Assay for M06 Transcription Factor (Internal Marker) (AID 2283790). The method, boiled down: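 Transfected HepG2 multi-reporter system treated 24 h in the presence of 3 nM 6-alpha-fluorotestosterone. The M06 internal marker transcript was quantified by RT-PCR with capillary electrophoresis as a background control, and gain of signal was scored versus DMSO.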

The nature of assay [6]: ATG_M_61_XSP1: Attagene TRANS-FACTORIAL Multi-Species (XSP1) HepG2 Assay for M61 Transcription Factor (Internal Marker) (AID 2283797). The method, boiled down:
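HepG2 cells transiently transfected with multiplexed GAL4-driven reporter units, dosed 24 h with 3 nM 6-alpha-fluorotestosterone present. Reporter mRNA quantified by RT-PCR, 6-FAM labelling, HpaI digestion and capillary electrophoresis; internal-marker background control, gain of signal versus DMSO.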

A short description of assay [7]: ATG_M_32_XSP1: Attagene TRANS-FACTORIAL Multi-Species (XSP1) HepG2 Assay for M32 Transcription Factor (Internal Marker) (AID 2283799). The method, boiled down: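 HepG2 cells transiently transfected with multi-species TRANS reporter units, dosed 24 h with 3 nM 6-alpha-fluorotestosterone present. Internal-marker reporter mRNA quantified by RT-PCR and capillary electrophoresis; positive-direction fit versus DMSO.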

Assay [8] deals with zebrafish Peroxisome Proliferator-activated Receptor gamma (PPARg), gene 557037. Briefly: ATG_zfPPARg_XSP1: Attagene TRANS-FACTORIAL Multi-Species (XSP1) HepG2 Assay for zebrafish Peroxisome Proliferator-activated Receptor gamma (PPARg) (AID 2283801). Put shortly:
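HepG2 cells transiently transfected with GAL4-UAS reporter units including a zebrafish PPARg–GAL4 chimera, dosed 24 h with 3 nM 6-alpha-fluorotestosterone present. Reporter mRNA quantified by RT-PCR, FAM labelling, HpaI digestion and capillary electrophoresis; induction versus DMSO.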

For assay [9], the target named is mouse Peroxisome Proliferator-activated Receptor gamma (PPARg), Pparg (gene 19016) (UniProt P37238). Briefly: ATG_mPPARg_XSP1: Attagene TRANS-FACTORIAL Multi-Species (XSP1) HepG2 Assay for mouse Peroxisome Proliferator-activated Receptor gamma (PPARg) (AID 2283802). Put shortly:
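HepG2 cells transiently transfected with GAL4-UAS reporter units driven by mouse PPARg–GAL4 chimera; 3 nM 6-alpha-fluorotestosterone present. After 24 h dosing, reporter mRNA quantified by RT-PCR, fluorescent labelling and capillary electrophoresis; gain of signal versus DMSO.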

The target of assay [10] is Nuclear receptor subfamily 1 group I member 2 (Mus musculus) (UniProt O54915). The assay is described as follows: ATG_mPXR_XSP1: Attagene TRANS-FACTORIAL Multi-Species (XSP1) HepG2 Assay for mouse Pregnane X Receptor (PXR) (AID 2283803). The method, boiled down: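 Transiently transfected HepG2 cells expressing a receptor-Gal4 chimera drive a GAL4-UAS reporter; 3 nM 6-alpha-fluorotestosterone included. Reporter mRNA read 24 h post-dose by RT-PCR and capillary electrophoresis; gain of signal relative to DMSO.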

The target of assay [11] is frog Thyroid hormone Receptor alpha (TRa), thra-a (gene 397942) (UniProt P15204). Briefly: ATG_frTRa_XSP1: Attagene TRANS-FACTORIAL Multi-Species (XSP1) HepG2 Assay for frog Thyroid hormone Receptor alpha (TRa) (AID 2283804). Put shortly: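 HepG2 cells transiently transfected with frog TRa-GAL4 chimeric reporter units, dosed 24 hr with 3 nM 6-alpha-fluorotestosterone present; reporter mRNA quantified by RT-PCR, fluorescent labelling and capillary electrophoresis, gain of signal versus DMSO.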

In assay [12] the target is human Thyroid hormone Receptor alpha (TRa), THRA (gene 7067) (UniProt P10827). Briefly: ATG_hTRa_XSP1: Attagene TRANS-FACTORIAL Multi-Species (XSP1) HepG2 Assay for human Thyroid hormone Receptor alpha (TRa) (AID 2283805). The method, boiled down:
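HepG2 cells transiently transfected with GAL4-UAS reporter units expressing chimeric NR-Gal4 proteins, dosed 24 hours with 3 nM 6-alpha-fluorotestosterone present. Reporter mRNA measured by RT-PCR and capillary electrophoresis; gain of signal fitted versus DMSO.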

For assay [13], the system named is turtle Thyroid Hormone Receptor, alpha (TRa), gene 101949057. The assay is described as follows: ATG_trTRa_XSP1: Attagene TRANS-FACTORIAL Multi-Species (XSP1) HepG2 Assay for turtle Thyroid Hormone Receptor, alpha (TRa) (AID 2283806). Put shortly: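 HepG2 cells transiently transfected with GAL4-UAS reporter units and chimeric receptor-Gal4 constructs, with 3 nM 6-alpha-fluorotestosterone present. Reporter mRNA was quantified 24 h after dosing by RT-PCR, 6-FAM labelling and capillary electrophoresis; gain of signal versus DMSO.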

The target of assay [14] is zebrafish Thyroid Hormone Receptor alpha (TRa), thraa (gene 30670) (UniProt Q98867). The assay is described as follows: ATG_zfTRa_XSP1: Attagene TRANS-FACTORIAL Multi-Species (XSP1) HepG2 Assay for zebrafish Thyroid Hormone Receptor alpha (TRa) (AID 2283807). The method, boiled down:
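HepG2 cells transiently transfected with GAL4-UAS reporter units including a zebrafish TRa–Gal4 chimera, dosed 24 h with 3 nM 6-alpha-fluorotestosterone present. Reporter mRNA quantified by RT-PCR and capillary electrophoresis; gain versus DMSO.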

The target of assay [15] is human Thyroid hormone Receptor beta (TRb), THRB (gene 7068) (UniProt P10828). The assay is described as follows: ATG_hTRb_XSP1: Attagene TRANS-FACTORIAL Multi-Species (XSP1) HepG2 Assay for human Thyroid hormone Receptor beta (TRb) (AID 2283808). The method, boiled down:
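HepG2 cells transiently transfected with reporter units driving GAL4-UAS reporters for chimeric NR-Gal4 proteins; 24 h chemical exposure with 3 nM 6-alpha-fluorotestosterone present. Reporter mRNA quantified by RT-PCR and capillary electrophoresis, gain of signal versus DMSO.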

The target of assay [16] is zebrafish Thyroid Hormone Receptor beta (TRb), thrb (gene 30607) (UniProt Q9PVE4). The assay is described as follows: ATG_zfTRb_XSP1: Attagene TRANS-FACTORIAL Multi-Species (XSP1) HepG2 Assay for zebrafish Thyroid Hormone Receptor beta (TRb) (AID 2283809). The method, boiled down: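 HepG2 cells transiently transfected with multiplexed GAL4-UAS reporter units expressing chimeric zebrafish TRb–Gal4. Dosed 24 h with 3 nM 6-alpha-fluorotestosterone present; reporter mRNA measured by RT-PCR, HpaI digestion and capillary electrophoresis; gain of signal versus DMSO.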

A short description of assay [17]: ATG_M_06_XSP2: Attagene TRANS-FACTORIAL Multi-Species (XSP2) HepG2 Assay for M06 Transcription Factor (Internal Marker) (AID 2283811).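 Also: hits are increases in signal above the DMSO baseline.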 The method, boiled down: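 HepG2 cells transiently transfected with GAL4-UAS multi-reporter constructs, dosed 24 h with 3 nM 6-alpha-fluorotestosterone plus 1.5 nM norgestrel present to stimulate androgen receptor. Reporter mRNA quantified by RT-PCR, 6-FAM labelling, HpaI digestion and capillary electrophoresis; gain-of-signal fitted versus DMSO baseline.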

Assay [18] is described as follows: ATG_XTT_Cytotoxicity_XSP1: Cytotoxicity Assessment in the Attagene TRANS-FACTORIAL Multi-Species (XSP1) HepG2 Assay (AID 2283810). Put shortly: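 XTT viability readout taken at 24 hours post-dosing in HepG2 liver cells co-treated with 3 nM 6-alpha-fluorotestosterone. Signal loss relative to DMSO controls reflects cytotoxicity.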

“And” between values parts separate entries of the source, which are not always exact repeats. Identical values can stand only once. Results filed as inconclusive are left out. The source made the active and inactive calls. The calls were made as follows: active = hit-call score of the fitted dose curve at least 0.9, where 1 is the maximum; inconclusive = response in the unintended direction; inactive = score below 0.9.

Chain of Estrogen receptor beta (Homo sapiens) (Q92731 whole entry, looked up, the tested form may be a part): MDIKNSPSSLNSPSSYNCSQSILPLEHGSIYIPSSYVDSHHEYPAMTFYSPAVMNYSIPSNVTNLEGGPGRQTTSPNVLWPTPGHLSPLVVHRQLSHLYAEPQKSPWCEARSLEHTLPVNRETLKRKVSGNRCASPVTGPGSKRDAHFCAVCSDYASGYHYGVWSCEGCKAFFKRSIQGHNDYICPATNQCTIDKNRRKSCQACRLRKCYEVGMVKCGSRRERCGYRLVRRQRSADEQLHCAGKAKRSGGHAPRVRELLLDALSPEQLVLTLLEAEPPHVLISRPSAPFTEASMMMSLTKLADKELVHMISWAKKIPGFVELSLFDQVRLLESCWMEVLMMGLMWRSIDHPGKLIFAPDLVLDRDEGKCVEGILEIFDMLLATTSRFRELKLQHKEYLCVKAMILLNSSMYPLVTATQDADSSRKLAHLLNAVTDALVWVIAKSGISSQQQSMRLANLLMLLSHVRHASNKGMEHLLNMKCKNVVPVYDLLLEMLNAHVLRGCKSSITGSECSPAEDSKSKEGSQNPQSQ
Chain of AR (gene 367) (P10275 whole entry, looked up): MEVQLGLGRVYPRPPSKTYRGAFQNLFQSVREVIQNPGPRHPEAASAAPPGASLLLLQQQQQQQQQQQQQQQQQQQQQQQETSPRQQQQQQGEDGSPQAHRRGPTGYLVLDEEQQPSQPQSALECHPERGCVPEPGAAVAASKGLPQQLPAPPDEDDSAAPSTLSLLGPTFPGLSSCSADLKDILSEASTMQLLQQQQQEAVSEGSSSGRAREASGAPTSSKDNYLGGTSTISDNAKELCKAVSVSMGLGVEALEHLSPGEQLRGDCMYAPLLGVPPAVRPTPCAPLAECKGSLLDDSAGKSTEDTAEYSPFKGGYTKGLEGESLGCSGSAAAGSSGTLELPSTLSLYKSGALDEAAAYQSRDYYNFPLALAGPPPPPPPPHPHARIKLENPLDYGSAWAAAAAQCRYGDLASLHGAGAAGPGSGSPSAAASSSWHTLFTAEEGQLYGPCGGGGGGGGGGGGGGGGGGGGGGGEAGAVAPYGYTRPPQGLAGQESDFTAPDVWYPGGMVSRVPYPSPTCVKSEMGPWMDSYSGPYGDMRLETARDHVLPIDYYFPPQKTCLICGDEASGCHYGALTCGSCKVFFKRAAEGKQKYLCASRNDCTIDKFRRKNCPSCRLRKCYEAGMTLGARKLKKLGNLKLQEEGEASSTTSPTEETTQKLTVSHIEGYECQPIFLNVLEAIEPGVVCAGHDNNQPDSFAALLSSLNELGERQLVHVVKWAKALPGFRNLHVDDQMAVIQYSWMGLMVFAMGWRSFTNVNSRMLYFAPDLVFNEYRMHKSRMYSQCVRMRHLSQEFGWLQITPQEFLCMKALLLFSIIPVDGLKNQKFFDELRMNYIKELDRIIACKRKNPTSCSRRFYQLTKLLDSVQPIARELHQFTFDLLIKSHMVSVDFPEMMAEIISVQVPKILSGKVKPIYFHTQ
Chain of zebrafish Thyroid Hormone Receptor alpha (TRa), thraa (gene 30670) (Q98867 whole entry, looked up, the tested form may be a part): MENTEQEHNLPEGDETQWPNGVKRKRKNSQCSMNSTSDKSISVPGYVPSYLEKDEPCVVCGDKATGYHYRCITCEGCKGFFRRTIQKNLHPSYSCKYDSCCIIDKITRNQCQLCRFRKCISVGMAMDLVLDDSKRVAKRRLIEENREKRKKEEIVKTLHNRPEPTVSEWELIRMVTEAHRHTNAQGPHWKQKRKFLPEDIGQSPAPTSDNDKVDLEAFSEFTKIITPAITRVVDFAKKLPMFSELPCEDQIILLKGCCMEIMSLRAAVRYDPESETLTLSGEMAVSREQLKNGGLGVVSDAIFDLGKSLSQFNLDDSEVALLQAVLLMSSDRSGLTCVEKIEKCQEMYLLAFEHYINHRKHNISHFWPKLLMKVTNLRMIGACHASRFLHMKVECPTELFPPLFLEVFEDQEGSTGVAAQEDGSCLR
Chain of frog Thyroid hormone Receptor alpha (TRa), thra-a (gene 397942) (P15204 whole entry, looked up, the tested form may be a part): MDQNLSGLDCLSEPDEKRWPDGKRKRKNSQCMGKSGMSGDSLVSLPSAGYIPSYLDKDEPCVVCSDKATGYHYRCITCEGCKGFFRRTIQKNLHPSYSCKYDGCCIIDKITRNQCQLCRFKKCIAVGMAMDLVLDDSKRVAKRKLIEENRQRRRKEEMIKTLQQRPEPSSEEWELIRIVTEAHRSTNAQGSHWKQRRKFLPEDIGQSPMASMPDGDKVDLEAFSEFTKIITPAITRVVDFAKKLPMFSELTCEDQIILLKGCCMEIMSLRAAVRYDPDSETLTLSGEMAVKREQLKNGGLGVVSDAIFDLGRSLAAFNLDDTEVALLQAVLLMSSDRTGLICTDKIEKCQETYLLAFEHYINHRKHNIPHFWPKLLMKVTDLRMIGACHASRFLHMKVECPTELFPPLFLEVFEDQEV
Chain of zebrafish Thyroid Hormone Receptor beta (TRb), thrb (gene 30607) (Q9PVE4 whole entry, looked up, the tested form may be a part): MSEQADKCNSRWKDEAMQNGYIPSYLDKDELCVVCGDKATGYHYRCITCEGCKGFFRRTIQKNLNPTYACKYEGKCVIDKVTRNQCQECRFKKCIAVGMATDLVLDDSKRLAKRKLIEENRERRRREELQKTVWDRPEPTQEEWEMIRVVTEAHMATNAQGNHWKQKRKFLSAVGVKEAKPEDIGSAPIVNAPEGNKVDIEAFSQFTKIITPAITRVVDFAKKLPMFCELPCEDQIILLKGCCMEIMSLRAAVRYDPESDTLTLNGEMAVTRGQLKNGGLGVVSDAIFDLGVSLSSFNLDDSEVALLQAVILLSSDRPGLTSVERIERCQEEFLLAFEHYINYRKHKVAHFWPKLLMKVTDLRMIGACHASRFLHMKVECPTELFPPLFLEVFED
Chain of human Thyroid hormone Receptor beta (TRb), THRB (gene 7068) (P10828 whole entry, looked up, the tested form may be a part): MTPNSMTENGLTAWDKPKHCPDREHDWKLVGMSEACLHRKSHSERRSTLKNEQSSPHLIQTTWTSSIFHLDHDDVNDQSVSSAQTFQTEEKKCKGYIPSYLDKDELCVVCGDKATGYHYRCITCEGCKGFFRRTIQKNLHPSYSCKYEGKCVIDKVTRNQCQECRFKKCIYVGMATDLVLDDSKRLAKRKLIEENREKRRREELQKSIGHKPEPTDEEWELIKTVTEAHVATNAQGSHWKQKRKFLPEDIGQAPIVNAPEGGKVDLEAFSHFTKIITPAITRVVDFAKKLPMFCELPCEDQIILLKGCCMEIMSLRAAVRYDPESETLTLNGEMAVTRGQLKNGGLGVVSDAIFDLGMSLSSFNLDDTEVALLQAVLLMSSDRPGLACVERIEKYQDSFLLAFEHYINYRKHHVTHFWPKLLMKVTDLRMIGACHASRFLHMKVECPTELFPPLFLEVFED
Chain of human Thyroid hormone Receptor alpha (TRa), THRA (gene 7067) (P10827 whole entry, looked up, the tested form may be a part): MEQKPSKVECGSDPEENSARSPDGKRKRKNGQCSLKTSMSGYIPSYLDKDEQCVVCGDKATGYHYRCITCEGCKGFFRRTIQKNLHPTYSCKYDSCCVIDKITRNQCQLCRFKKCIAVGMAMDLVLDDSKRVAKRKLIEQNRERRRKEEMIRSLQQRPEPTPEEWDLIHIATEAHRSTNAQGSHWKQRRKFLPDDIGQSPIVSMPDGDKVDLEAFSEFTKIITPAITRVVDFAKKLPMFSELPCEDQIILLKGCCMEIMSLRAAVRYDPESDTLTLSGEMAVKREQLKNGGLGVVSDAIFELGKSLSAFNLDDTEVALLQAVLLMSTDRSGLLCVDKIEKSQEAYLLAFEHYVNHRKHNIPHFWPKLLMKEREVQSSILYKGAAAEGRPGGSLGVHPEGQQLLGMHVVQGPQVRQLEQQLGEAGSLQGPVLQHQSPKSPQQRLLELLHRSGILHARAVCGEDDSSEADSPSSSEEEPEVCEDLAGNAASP
Chain of GAL4 Transcription Factor (Internal Marker), GAL4 (gene 855828) (P04386 whole entry, looked up, the tested form may be a part): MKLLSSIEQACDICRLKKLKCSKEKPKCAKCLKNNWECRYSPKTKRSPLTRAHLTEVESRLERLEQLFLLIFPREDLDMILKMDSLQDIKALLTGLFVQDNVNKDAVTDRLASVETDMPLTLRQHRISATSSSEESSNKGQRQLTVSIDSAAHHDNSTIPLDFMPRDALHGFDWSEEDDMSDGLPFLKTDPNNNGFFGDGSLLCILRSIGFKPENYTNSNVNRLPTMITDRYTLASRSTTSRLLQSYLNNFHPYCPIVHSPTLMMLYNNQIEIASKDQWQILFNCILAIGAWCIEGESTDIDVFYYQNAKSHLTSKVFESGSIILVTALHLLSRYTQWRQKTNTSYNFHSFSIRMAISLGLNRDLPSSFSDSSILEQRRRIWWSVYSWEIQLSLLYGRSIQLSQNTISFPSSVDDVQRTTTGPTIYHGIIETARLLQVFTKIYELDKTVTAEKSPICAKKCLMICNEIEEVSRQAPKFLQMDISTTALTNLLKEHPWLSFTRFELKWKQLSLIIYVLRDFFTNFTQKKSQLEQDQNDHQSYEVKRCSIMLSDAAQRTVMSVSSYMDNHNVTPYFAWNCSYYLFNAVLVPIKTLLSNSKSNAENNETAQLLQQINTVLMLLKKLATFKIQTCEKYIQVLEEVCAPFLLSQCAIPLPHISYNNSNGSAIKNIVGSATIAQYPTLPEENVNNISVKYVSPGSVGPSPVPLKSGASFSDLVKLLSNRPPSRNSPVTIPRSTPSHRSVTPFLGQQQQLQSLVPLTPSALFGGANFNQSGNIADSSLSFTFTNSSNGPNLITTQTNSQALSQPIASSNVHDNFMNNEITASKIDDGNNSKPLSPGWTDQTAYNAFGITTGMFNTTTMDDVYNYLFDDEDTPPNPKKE
Chain of Nuclear receptor subfamily 1 group I member 2 (Mus musculus) (O54915 whole entry, looked up, the tested form may be a part): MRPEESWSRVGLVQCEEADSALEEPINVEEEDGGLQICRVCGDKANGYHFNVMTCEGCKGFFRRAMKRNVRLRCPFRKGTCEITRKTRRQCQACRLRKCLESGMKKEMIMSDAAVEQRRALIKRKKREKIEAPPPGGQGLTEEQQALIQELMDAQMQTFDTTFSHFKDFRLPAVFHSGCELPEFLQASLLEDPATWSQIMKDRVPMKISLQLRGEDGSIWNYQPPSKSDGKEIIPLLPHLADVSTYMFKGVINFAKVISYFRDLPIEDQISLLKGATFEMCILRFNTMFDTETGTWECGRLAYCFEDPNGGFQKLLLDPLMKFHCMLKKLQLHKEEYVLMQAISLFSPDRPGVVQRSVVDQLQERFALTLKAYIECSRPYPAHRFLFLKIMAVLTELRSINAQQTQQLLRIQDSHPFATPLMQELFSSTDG

In the case of `CC1(C)NC(=O)N(c2ccc([N+](=O)[O-])c(C(F)(F)F)c2)C1=O`, the compound was called inactive in assay [1] and in assay [2].

For `Cc1ccc(C(C)C)cc1`, the outcome with AR (gene 367) was inactive.

The AC50 is the concentration at which the activity in the assay is half-maximal. With `CC(C)(c1cc(Br)c(O)c(Br)c1)c1cc(Br)c(O)c(Br)c1`, the outcome in [3], in assay [4], in assay [5], in assay [6], in [7] and in assay [10] was inactive. The call in assay [13], in assay [14], in assay [15], in assay [17], in assay [1] and in [2] was inactive. For the same compound, the half-maximal activity concentration (AC50) in [8] was 9.55 µM (active); in assay [9], 2.06 µM (active); in assay [11], 3.79 µM (active); in assay [12], 3.39 µM (active); in assay [16], 13.9 µM (active).

Consider `COCC(C)OCC(C)OCC(C)O` (stereo not drawn), for which the call with AR (gene 367) was inactive.

For the compound `CCCCOC(=O)c1ccc(O)cc1`, the AC50 with AR (gene 367) is 67.9 µM (active).

Take `CN(C)c1ccc(C(=C2C=CC(=[N+](C)C)C=C2)c2ccc(N(C)C)cc2)cc1`: the AC50 in the assay with AR (gene 367) was 0.167 µM (active).

Consider `CN(C[C@@H](CC[N+]12CCC(C3CCCCC3)(CC1)CC2)c1ccc(Cl)c(Cl)c1)C(=O)c1cc(C(F)(F)F)cc(C(F)(F)F)c1`, for which the AC50 with AR (gene 367) was 7.24 µM (active).

For `CC/C(=C(/CC)c1ccc(O)cc1)c1ccc(O)cc1`, the call in assay [5], in [6], in assay [11], in assay [13], in assay [14] and in assay [16] was inactive. Also, the call in assay [18] and in [17] was inactive. Further, the AC50 in [1] was 0.138 nM (active).

For the compound `Cc1occc1C(=O)Nc1ccc(C(=O)N2CCC(F)(F)/C(=C\C(=O)N3CCC(N4CCCCC4)CC3)c3ccccc32)cc1`, the AC50 in the assay with AR (gene 367) is 42.3 µM (active).

For `O=C(O)c1ccccc1C(=O)OCc1ccccc1`, the compound was called inactive in the assay with AR (gene 367).

Turning to `O=c1c(-c2ccc(O)cc2)coc2cc(O)cc(O)c12`, the AC50 was 65.1 µM (active) with AR (gene 367); 213 nM (active) and 25.4 nM (active) in [1]. Besides, the call in assay [17] was inactive.
